# Data published in publication PMC7862700, “An all-to-all approach to the identification of sequence-specific readers for epigenetic DNA modifications on cytosine”.
# Assays:
# Experiment in all cases: DAPPL (digital affinity profiling via proximity ligation, sequencing); 10 mM Tris-HCl pH 7.5, 50 mM NaCl, 1 mM DTT, 4% glycerol, room temperature, 30 min; GST-TFs on glutathione beads, 16-mer random dsDNA library, 0.1% formaldehyde crosslink after washing; high values mean tight binding
# Conditions in all cases: protein: recombinant; tags: N-terminal GST; dsDNA, one strand shown
# [1] = target: T1, FLI1 (Homo sapiens, UniProt Q01543 1-452)
# T1 sequence: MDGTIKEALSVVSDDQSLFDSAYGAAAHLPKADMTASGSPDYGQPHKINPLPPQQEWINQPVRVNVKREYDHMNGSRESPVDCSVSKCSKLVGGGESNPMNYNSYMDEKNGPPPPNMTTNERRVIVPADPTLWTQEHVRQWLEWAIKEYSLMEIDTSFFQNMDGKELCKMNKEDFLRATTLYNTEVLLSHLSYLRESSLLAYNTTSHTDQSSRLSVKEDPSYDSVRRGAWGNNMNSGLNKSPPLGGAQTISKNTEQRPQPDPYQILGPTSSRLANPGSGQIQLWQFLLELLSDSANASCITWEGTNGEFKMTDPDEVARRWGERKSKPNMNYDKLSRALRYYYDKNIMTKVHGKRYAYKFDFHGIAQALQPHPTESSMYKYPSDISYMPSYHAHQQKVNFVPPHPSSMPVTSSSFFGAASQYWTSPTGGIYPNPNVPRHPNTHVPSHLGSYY
# Procedure, shortened: (§1)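 Each value of binding signal is a hexamer's read frequency for a factor divided by the same hexamer's frequency in the tag-only sample. Barcoded, bead-captured GST fusions of human transcription factors made in yeast were pooled with that sample and incubated with 200 nmole of a random double-stranded 16-mer DNA library in Tris/NaCl/DTT/glycerol buffer at room temperature for 30 min. Washing, 0.1% formaldehyde crosslinking, proximity ligation, PCR and Illumina NextSeq500 sequencing followed.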
# [2] = target: T2, ELK1 (Homo sapiens, UniProt P19419 1-428)
# T2 sequence: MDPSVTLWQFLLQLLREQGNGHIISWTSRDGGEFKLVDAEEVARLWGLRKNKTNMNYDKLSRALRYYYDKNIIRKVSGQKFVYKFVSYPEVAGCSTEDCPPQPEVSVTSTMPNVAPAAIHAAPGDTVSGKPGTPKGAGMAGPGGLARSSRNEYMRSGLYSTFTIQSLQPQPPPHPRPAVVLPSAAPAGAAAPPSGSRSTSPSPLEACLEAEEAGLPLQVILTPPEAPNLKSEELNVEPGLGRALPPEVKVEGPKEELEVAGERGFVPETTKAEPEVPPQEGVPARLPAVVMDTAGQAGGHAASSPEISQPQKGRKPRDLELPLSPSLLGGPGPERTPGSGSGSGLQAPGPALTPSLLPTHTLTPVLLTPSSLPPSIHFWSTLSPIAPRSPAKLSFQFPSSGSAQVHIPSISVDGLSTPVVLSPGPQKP
# Procedure, shortened: as §1
# [3] = target: T3, GABPA (Homo sapiens, UniProt Q06546 1-454)
# T3 sequence: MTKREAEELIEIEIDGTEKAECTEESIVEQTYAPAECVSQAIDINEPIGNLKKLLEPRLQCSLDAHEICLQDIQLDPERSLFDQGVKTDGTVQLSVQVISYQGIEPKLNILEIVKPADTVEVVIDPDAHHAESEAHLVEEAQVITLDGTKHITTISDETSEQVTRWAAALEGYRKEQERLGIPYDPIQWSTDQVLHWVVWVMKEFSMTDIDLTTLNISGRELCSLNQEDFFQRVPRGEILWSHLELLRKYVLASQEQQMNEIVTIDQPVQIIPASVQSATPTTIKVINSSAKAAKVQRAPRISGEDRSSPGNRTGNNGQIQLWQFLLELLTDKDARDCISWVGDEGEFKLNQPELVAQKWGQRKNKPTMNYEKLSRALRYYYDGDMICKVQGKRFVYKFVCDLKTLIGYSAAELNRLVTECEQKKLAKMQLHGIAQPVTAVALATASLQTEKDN
# Procedure, shortened: as §1
# [4] = target: T4, ERG (Homo sapiens, UniProt P11308 1-479)
# T4 sequence: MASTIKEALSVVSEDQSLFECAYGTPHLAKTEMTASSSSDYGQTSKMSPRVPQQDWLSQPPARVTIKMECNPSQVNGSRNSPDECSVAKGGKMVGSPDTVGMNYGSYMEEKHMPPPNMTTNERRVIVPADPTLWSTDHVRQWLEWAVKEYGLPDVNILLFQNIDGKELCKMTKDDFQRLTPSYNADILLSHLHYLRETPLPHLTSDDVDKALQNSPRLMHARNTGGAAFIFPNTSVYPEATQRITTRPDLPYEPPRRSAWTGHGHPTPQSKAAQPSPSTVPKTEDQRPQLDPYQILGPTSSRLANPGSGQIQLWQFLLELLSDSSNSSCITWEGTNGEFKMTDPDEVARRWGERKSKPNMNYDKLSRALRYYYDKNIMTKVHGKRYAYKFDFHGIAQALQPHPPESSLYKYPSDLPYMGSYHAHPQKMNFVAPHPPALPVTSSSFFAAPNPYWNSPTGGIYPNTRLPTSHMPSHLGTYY
# Procedure, shortened: as §1
# [5] = target: ELF1 (Homo sapiens, UniProt P32519 1-619)
# Chain of ELF1 (P32519 whole entry): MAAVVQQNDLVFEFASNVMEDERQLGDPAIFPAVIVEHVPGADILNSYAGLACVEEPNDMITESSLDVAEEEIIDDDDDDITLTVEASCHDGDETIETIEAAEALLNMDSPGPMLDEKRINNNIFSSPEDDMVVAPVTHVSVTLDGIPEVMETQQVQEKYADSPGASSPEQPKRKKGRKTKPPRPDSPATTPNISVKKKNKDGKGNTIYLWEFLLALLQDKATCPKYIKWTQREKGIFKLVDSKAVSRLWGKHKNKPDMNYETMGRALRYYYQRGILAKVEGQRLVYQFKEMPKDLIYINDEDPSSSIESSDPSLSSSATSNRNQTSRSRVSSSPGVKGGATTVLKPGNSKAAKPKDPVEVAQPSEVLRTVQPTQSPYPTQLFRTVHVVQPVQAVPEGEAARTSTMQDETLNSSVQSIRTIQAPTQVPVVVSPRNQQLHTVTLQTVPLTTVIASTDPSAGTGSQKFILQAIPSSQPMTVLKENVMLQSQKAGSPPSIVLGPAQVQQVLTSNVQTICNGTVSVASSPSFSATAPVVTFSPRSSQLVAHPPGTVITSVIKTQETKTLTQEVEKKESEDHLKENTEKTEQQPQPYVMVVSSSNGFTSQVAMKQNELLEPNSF
# Procedure, shortened: as §1
# [6] = target: T5, EHF (Homo sapiens, UniProt Q9NZC4 1-300)
# T5 sequence: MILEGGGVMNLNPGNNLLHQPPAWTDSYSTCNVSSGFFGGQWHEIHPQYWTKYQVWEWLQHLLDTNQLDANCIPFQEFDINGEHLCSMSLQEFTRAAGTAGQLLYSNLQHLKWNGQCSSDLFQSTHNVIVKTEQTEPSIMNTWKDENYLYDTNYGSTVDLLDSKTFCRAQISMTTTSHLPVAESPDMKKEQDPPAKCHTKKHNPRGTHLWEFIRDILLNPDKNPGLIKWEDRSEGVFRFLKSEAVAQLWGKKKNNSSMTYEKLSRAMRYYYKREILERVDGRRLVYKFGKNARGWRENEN
# Procedure, shortened: as §1
# [7] = target: SPI1 (Homo sapiens, UniProt P17947 1-270)
# Procedure, shortened: as §1
# [8] = target: SPIB (Homo sapiens, UniProt Q01892 1-262)
# Chain of SPIB (Q01892 whole entry): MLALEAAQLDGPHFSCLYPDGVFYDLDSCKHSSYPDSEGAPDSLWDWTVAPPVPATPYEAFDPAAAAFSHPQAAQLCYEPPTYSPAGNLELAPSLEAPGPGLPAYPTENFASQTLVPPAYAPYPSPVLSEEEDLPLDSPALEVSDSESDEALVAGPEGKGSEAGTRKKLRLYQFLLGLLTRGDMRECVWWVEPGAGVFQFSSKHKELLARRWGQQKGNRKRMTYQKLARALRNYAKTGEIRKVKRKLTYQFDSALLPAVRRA
# Procedure, shortened: as §1
# [9] = target: T6, ELK3 (Homo sapiens, UniProt P41970 1-407)
# T6 sequence: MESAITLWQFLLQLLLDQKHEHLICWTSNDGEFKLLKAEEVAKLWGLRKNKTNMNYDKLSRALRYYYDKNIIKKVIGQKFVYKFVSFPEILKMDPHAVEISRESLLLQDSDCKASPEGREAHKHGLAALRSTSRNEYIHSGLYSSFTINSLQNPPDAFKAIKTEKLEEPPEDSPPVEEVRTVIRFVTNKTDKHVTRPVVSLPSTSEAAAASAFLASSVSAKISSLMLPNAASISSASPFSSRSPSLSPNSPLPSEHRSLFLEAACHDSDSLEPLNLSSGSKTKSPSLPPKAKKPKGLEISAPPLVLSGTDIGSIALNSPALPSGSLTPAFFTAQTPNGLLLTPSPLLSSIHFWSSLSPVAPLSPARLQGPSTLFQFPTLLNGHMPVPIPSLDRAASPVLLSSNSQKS
# Procedure, shortened: as §1
Sequence,binding signal [1],binding signal [2],binding signal [3],binding signal [4],binding signal [5],binding signal [6],binding signal [7],binding signal [8],binding signal [9]
CTAAGT,"1.21 fold enrichment (6-mer frequency, TF over GST control)","1.17 fold enrichment (6-mer frequency, TF over GST control)","1.26 fold enrichment (6-mer frequency, TF over GST control)","1.18 fold enrichment (6-mer frequency, TF over GST control)","1.2 fold enrichment (6-mer frequency, TF over GST control)","1.26 fold enrichment (6-mer frequency, TF over GST control)","1.19 fold enrichment (6-mer frequency, TF over GST control)","1.24 fold enrichment (6-mer frequency, TF over GST control)","1.16 fold enrichment (6-mer frequency, TF over GST control)"
TTTCGT,"1.31 fold enrichment (6-mer frequency, TF over GST control)","1.38 fold enrichment (6-mer frequency, TF over GST control)","1.37 fold enrichment (6-mer frequency, TF over GST control)","1.23 fold enrichment (6-mer frequency, TF over GST control)","1.41 fold enrichment (6-mer frequency, TF over GST control)","1.46 fold enrichment (6-mer frequency, TF over GST control)","1.27 fold enrichment (6-mer frequency, TF over GST control)","1.47 fold enrichment (6-mer frequency, TF over GST control)","1.25 fold enrichment (6-mer frequency, TF over GST control)"
CATTTT,"1.24 fold enrichment (6-mer frequency, TF over GST control)","1.04 fold enrichment (6-mer frequency, TF over GST control)","1.23 fold enrichment (6-mer frequency, TF over GST control)","1.14 fold enrichment (6-mer frequency, TF over GST control)","1.18 fold enrichment (6-mer frequency, TF over GST control)","1.16 fold enrichment (6-mer frequency, TF over GST control)","1.39 fold enrichment (6-mer frequency, TF over GST control)","1.23 fold enrichment (6-mer frequency, TF over GST control)","1.15 fold enrichment (6-mer frequency, TF over GST control)"
TAATGC,"1.26 fold enrichment (6-mer frequency, TF over GST control)","1.22 fold enrichment (6-mer frequency, TF over GST control)","1.26 fold enrichment (6-mer frequency, TF over GST control)","1.18 fold enrichment (6-mer frequency, TF over GST control)","1.16 fold enrichment (6-mer frequency, TF over GST control)","1.22 fold enrichment (6-mer frequency, TF over GST control)","1.1 fold enrichment (6-mer frequency, TF over GST control)","1.24 fold enrichment (6-mer frequency, TF over GST control)","1.29 fold enrichment (6-mer frequency, TF over GST control)"
TTCTGA,"1.37 fold enrichment (6-mer frequency, TF over GST control)","1.39 fold enrichment (6-mer frequency, TF over GST control)","1.27 fold enrichment (6-mer frequency, TF over GST control)","1.31 fold enrichment (6-mer frequency, TF over GST control)","1.27 fold enrichment (6-mer frequency, TF over GST control)","1.32 fold enrichment (6-mer frequency, TF over GST control)","1.21 fold enrichment (6-mer frequency, TF over GST control)","1.32 fold enrichment (6-mer frequency, TF over GST control)","1.38 fold enrichment (6-mer frequency, TF over GST control)"
ACCTTA,"1.34 fold enrichment (6-mer frequency, TF over GST control)","1.24 fold enrichment (6-mer frequency, TF over GST control)","1.19 fold enrichment (6-mer frequency, TF over GST control)","1.3 fold enrichment (6-mer frequency, TF over GST control)","1.2 fold enrichment (6-mer frequency, TF over GST control)","1.24 fold enrichment (6-mer frequency, TF over GST control)","1.24 fold enrichment (6-mer frequency, TF over GST control)","1.21 fold enrichment (6-mer frequency, TF over GST control)","1.13 fold enrichment (6-mer frequency, TF over GST control)"
CTAATT,"1.35 fold enrichment (6-mer frequency, TF over GST control)","1.2 fold enrichment (6-mer frequency, TF over GST control)","1.33 fold enrichment (6-mer frequency, TF over GST control)","1.36 fold enrichment (6-mer frequency, TF over GST control)","1.43 fold enrichment (6-mer frequency, TF over GST control)","1.33 fold enrichment (6-mer frequency, TF over GST control)","1.3 fold enrichment (6-mer frequency, TF over GST control)","1.37 fold enrichment (6-mer frequency, TF over GST control)","1.4 fold enrichment (6-mer frequency, TF over GST control)"
